# Experimental data from PubChem BioAssay (NCI).
# About 83,000 compounds went through this panel and 20% of them were active in at least one assay; those are over-represented in the sample as a whole.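 Cells were grown in 96-well plates and exposed to the test compound at a single concentration for 48 hours; results are reported as percent growth, with values below 10 considered active.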 A number with no mark means an inactive call. The source made the active and inactive calls.
# Test system: NCI-H460 lung
# Assay: NCI-60 one-dose screen, 48 h (100 = growth as untreated, 0 = no growth, -100 = all killed)
# Conditions: 10 µM
row,SMILES,growth
1,Oc1[nH]c2ccc(Cl)cc2c1/C=c1/ccc2c(c1)N=C(c1cc(F)cc(F)c1)N=2,63.8%
2,COc1ccc2c(c1)C(=O)c1c-2c(=O)n(CCCN(C)C)c2cc(OC)c(OC)cc12,10.9%
3,CCCCCCCCCCCCCCCCN(C(C)c1ccccc1)S(=O)(=O)c1ccc(OC)c(N)c1 (centres undefined),107%
4,COc1ccc2c(c1)C(=O)c1c-2c(OCCN(C)C)nc2ccccc12,2.29% (active)
5,CO/N=C(/C(=O)NC1C(=O)N2C(C(=O)O)=C(COC(N)=O)CSC12)c1ccco1 (centres undefined),118%
6,CC/C(=C(/c1ccc(OCCN(C)C)cc1)c1ccc(OC(=O)CCC(=O)c2c(C)[nH]c(/C=C3\N=C(c4ccc[nH]4)C=C3OC)c2C)cc1)c1ccccc1,51%
7,COc1ccc2c(c1)O/C(=C\c1ncc([N+](=O)[O-])n1C)C2=O,-30.6% (active)
8,COc1ccc(/C=C2/CN(C(=O)c3ccccc3F)C/C(=C\c3ccc(OC)cc3)C2=O)cc1,94%
9,O=C(Nc1cccc(-n2cc(-c3ccncc3)c(-c3cc(O)cc(Cl)c3)n2)c1)c1ccc(N2CCOCC2)c(C(F)(F)F)c1,-26% (active)
10,COc1ccc(/C=C2/CN(CCC#N)C/C(=C\c3ccc(OC)cc3)C2=O)cc1,2.6% (active)
11,Nc1ncn([C@@H]2O[C@H](CO)[C@@H](O)[C@H]2O)c(=O)n1,-1.73% (active)
12,COc1cccc(C(=O)Nc2ccc(CN3CCc4nc5cc(OC)c(OC)cc5cc43)cc2)c1,9.4% (active)
13,CC(C)=CCc1cc(O)cc2c1OC(C=C(C)C)C1=C2C(=O)C2=C(C1=O)S(=O)(=O)CCN2 (centres undefined),31.4%
14,N=C(N)c1ccc(-c2ccc(-c3ccccc3)o2)nc1,90.3%
15,COc1ccc2nc3cc(Cl)ccc3c(NCCNCC(C)O)c2c1 (centres undefined),0.055% (active)
16,N#CCCN1C/C(=C/c2ccc(Br)cc2)C(=O)/C(=C/c2ccc(Br)cc2)C1,-55.2% (active)
17,O=C(Nc1ccncc1)C(=O)c1cn(S(=O)(=O)c2cccc3ccccc23)c2ccccc12,85.7%
18,CCn1cc(C(=O)O)c(=O)c2cnc(N3CCCC3)nc21,110%
19,Cc1ccc(NC(=O)Nc2c(Cl)cccc2Cl)cn1,106%
20,Cc1ccc(NC(=O)CSc2nc3ccccc3c(=O)n2CCc2ccccc2)c(C(=O)O)c1,110%

row,SMILES,growth
1,O=C(Nc1ccccc1)Nc1cccc(-n2cc(-c3ccncc3)c(-c3ccc(O)c(Cl)c3)n2)c1,25.2%
2,COc1ccc(-c2nc(-c3nc4ccc(OC)cc4[nH]3)cc3c2[nH]c2ccccc23)cc1,2.46% (active)
3,COc1ccc(-c2nc(-c3nc4cc(Cl)c(Cl)cc4[nH]3)c3ccccn23)cc1,41.5%
4,COc1ccc(/C=C2/CN(C(=O)c3ccc(C)cc3)C/C(=C\c3ccc(OC)cc3)C2=O)cc1,105%
5,COc1cc(-c2cc(/C=C/C(=O)c3ccc(F)c(F)c3)[nH]n2)cc(OC)c1OC,58.1%
6,COc1ccc(/C(=C2\O[C@@H]([C@H]3COC(C)(C)O3)[C@H]3OC(C)(C)O[C@@H]23)c2cc(OC)c(OC)c(OC)c2)cc1O,79.4%
7,CS(=O)(=O)Nc1ccc(Nc2c3ccccc3nc3cc([N+](=O)[O-])ccc23)cc1,0.406% (active)
8,CCN(CC)CCC(=O)Nc1cccc2c1C(=O)c1c(c(O)c3ccccc3c1O)C2=O,15.5%
9,COc1ccc(-c2nsc3c2NC(=O)CC3c2ccc(F)cc2)cc1 (centres undefined),17.2%
10,N=c1c2c(-c3ccccc3)c(-c3ccccc3)n(Cc3ccccc3)c2ncn1CCCO,8.17% (active)
11,CC(C)(C#N)Nc1ccccc1,109%
12,Cc1cc(O)c(C(C)(C)C)cc1Sc1cc(C(C)(C)C)c(O)cc1C,42%
13,CC/C(=C(/c1ccc(OCCN(C)C)cc1)c1ccc(OC(=O)CCCCC(=O)c2c(C)[nH]c(/C=C3\N=C(c4ccc[nH]4)C=C3OC)c2C)cc1)c1ccccc1,61.2%
14,C[N+](C)(C)c1ncnc2nc[nH]c12,104%
15,Cc1cc(N(CCCNc2ccnc3cc(Cl)ccc23)Cc2cccs2)nc(Cl)n1,35.3%
16,N#CCCN(NC(=O)OCc1ccccc1)C(=O)OCc1ccccc1,103%
17,CSc1nn(-c2ccccc2)c2ncnc(Oc3ccccc3)c12,103%
18,CCCCOc1ccc(NC(=O)Nc2nnc(C)s2)cc1,102%
19,O=C1OCC2=C1C(c1cccc(Br)c1)c1cc3c(cc1N2CCO)CCC3 (centres undefined),-6.92% (active)
